Sampled rows, rich in hits. Any-hit rate of the full collection: about 5.2%.
PfM18AAP inh = PfM18AAP enzyme inhibition | recombinant PfM18AAP, H-Glu-NHMec fluorogenic cleavage | inhibition, % at 7.35 µM | hit rate 1.2% among 290,000 | AID 1822;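 active = inhibition above the campaign mean inhibition over all tested compounds plus 3 SD, cut at about 28% in these data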;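 also: 0% = plate median of test compound wells and 100% = 2 mM ZnCl2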
APOBEC3A inh = inhibitors of human APOBEC3A DNA deaminase | P31941 | recombinant A3A, FAM/TAMRA ssDNA deamination fluorescence | inhibition, % at 20 µM | hit rate 0.41% among 330,000 | AID 493011;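 active = at least 40% inhibition at 20 µM here, with at most 30% in a related deaminase screen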;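 also: plate controls were A3A with DMSO for no effect and wells lacking A3A enzyme for full effect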
Target sequence (P31941 whole entry, looked up): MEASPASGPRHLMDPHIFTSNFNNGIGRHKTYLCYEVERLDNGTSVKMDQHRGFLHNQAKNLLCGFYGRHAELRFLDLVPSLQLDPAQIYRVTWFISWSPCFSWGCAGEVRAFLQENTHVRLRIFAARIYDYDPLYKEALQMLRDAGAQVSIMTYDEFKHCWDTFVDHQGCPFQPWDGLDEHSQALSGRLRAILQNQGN
CendR NRP1 mod = NRP-1/CendR interaction modulation | O14786 | FAM-RPARPAR peptide binding to NRP-1, fluorescence polarization | inhibition, % at 25 µM | hit rate 0.85% among 360,000 | AID 602438;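 active = inhibition or corrected inhibition above about 18%, plus a signal ratio from 0.5 to 1.5, limit read from the data, passing the limit was not always enough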
ALR H2O2 inh = inhibitors of human sulfhydryl oxidase ALR; purified ALR, DTT oxidation, H2O2 HRP-luminol luminescence; inhibition, % (test concentration not listed); hit rate 3.8% among 290,000; AID 485317;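 active = mean replicate inhibition above about 79%, with every replicate also reaching it, limit read from the data; inconclusive = only one of the two criteria met; inactive = mean below limit and not every replicate reaching it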
APOBEC3G inh = APOBEC3G (human) deaminase inhibition. Q9HC16. recombinant A3G, ssDNA deamination FAM/TAMRA fluorescence. inhibition, % at 20 µM. hit rate 0.28% among 330,000;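 active = inhibition of at least 40% at 20 µM, with no more than 30% in the related APOBEC3A deaminase screen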;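 also: plate controls were DMSO wells with A3G for no effect and wells lacking A3G enzyme for full effect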
Target sequence (Q9HC16 whole entry, looked up): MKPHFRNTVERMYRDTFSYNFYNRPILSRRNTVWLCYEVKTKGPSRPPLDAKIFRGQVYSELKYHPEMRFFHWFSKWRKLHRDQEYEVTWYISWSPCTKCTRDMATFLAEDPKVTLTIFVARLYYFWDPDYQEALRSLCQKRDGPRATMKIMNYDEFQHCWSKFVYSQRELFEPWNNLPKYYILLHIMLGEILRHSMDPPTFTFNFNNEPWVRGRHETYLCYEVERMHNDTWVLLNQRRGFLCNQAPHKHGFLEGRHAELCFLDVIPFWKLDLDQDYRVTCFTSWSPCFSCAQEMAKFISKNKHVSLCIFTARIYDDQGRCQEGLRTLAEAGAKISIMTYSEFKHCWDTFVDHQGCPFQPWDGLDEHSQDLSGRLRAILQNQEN
Yeast superoxide = yeast age-related superoxide inhibition as caloric restriction mimetic. AID 2690. S. cerevisiae aged cells, superoxide DHE fluorescence; active compounds read low. hit rate 0.18% among 330,000. superoxide response (% of plate mean), % at 10 µM;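 active = superoxide response under a set limit, about three screen SD below normal, cut at about 65% in these data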;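 also: yeast aged for seven days with compound at 30 °C before DHE staining; 100% = average MFI of all compound-treated wells on the plate with controls excluded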
Starred values were filed as active, the others as inactive; ? = inconclusive; / = not tested or not shown.

SMILES	PfM18AAP inh	APOBEC3A inh	CendR NRP1 mod	ALR H2O2 inh	APOBEC3G inh	Yeast superoxide
CCN(CC)c1ccc(N2C(=NC(=O)C3CCCO3)SC3CS(=O)(=O)CC32)cc1 (stereo not drawn)	8	-6	18	99*	-6	93
COC(=O)c1c(C(=O)OC)c(-c2ccccc2)n2c1CCC2	-2	0	38*	-1	-2	99
O=S(=O)(NCc1ccc(F)cc1)c1ccc(-n2cccn2)cc1	1	0	21*	5	3	94
COc1ccc(NC(=O)C2=C(C)NC(=O)NC2c2cccc(OC)c2OC)c(OC)c1 (stereo not drawn)	0	-4	-11	-5	-9	100
COc1cccc(C(=O)Nn2cnnc2)c1	30*	-3	2	1	-4	93
O=C(N1CCOCC1)N1CCN(S(=O)(=O)c2ccccc2)C1	-7	0	7	-1	-1	107
Nn1c(=S)[nH]nc(Cc2ccc(O)cc2)c1=O	27	1	22	80*	-9	107
O=c1c2[nH]cnc2n(-c2ccccc2)c(=O)n1Cc1ccccc1	1	-5	-8	5	-8	121
CCc1nc2ccc(C(=O)NCCCN3CCCC3=O)cn2c1N(CC)CCOC	/	/	2	/	/	/
COC(=O)c1ccc(N2CCOCC2)c(NC(=O)c2cccnc2)c1	-3	-1	26*	3	-6	96
CC(C)(C)OC(=O)N/N=C/c1ccc(N2CCOCC2)s1	7	-1	-93	83*	-2	79
COc1ccc(N2C(=O)CSC2c2ccc([N+](=O)[O-])cc2)cc1 (stereo not drawn)	-9	-2	14	98*	-3	100
N#Cc1ccc(S(=O)(=O)N2CCN(CC(=O)Nc3ccccc3C(=O)NC3CC3)CC2)cc1	/	0	-2	-2	-2	100
COc1cc(N/N=C/c2ccc(N(C)C)cc2)ncn1	10	-5	5	/	-11	104
O=C(CN1CCN(c2ccccc2O)CC1)Nc1ccc2c(c1)OCCCO2	/	-4	2	100*	-5	117
COc1ccc(N2CCN(C(=O)CN(Cc3ccc(Cl)cc3)S(C)(=O)=O)CC2)cc1	-8	3	-2	30	2	90
CN=c1scc(C)n1/N=C/c1ccc(O)cc1O	16	-3	4	99*	-2	104
Cc1nn(C)cc1C(=O)/C=C/c1ccc([N+](=O)[O-])cc1	5	-2	8	84*	-4	86
COC(=O)c1ccc2c(c1)C(C)(C)C(/C=C/c1ccccc1O)=[N+]2C	4	24	-112	87*	10	121
COCCN=C1NN=C(c2ccc(NC(C)=O)cc2)CS1	28*	-2	-1	?	-8	87
O=[N+]([O-])c1cccc(C=Nc2cc3c(cc2Br)OCCO3)c1	9	/	27*	1	/	89
O=C1CCCc2c1[nH]c1ccccc21	-2	0	-16	-1	1	107
COCCN(C(=O)c1cccc(N2C(=O)CCC2=O)c1)c1nc(-c2ccc([N+](=O)[O-])cc2)cs1	/	1	-5	/	0	102
Cc1noc2ncnc(SCc3ccc(C(F)(F)F)cc3)c12	-6	4	0	-11	4	102
O=C1Nc2ccccc2C12OCCS2 (stereo not drawn)	/	1	/	-6	-2	97
SMILES	PfM18AAP inh	APOBEC3A inh	CendR NRP1 mod	ALR H2O2 inh	APOBEC3G inh	Yeast superoxide
CCN1C(=O)/C(=C\c2ccc(-c3ccc([N+](=O)[O-])cc3OC)o2)SC1=Nc1cccc(C(=O)O)c1	4	/	-45	/	/	/
CCN(CC)S(=O)(=O)c1ccc(N2CCOCC2)c(NC(=O)c2[nH]c(C)c(C(C)=O)c2C)c1	/	-1	7	/	-4	86
O=C(CCN1C(=O)/C(=C/c2ccc(F)cc2)SC1=S)NNC(=O)c1ccncc1	8	-5	13	1	-12	84
COC1=C/C(=C/c2c(N)n3nc(CC(=O)N4CCCCC4)sc3nc2=O)C=CC1=O	13	-5	-114	100*	-3	87
Cc1onc(-c2c(F)cccc2Cl)c1C(=O)c1ccccc1O	5	-1	6	-15	-2	101
Cc1ccc(S(=O)(=O)Nc2nc(C)cc(NCCN)n2)cc1	4	0	4	-3	-1	94
CCOC(=O)C1=NOC(Cn2cc(C#N)c(=O)n(C)c2=O)C1 (stereo not drawn)	-16	-5	36*	9	-6	93
C=CCC[C@H](Cc1ccc(F)cc1)C(=O)OC[C@H](Cc1c[nH]c2ccccc12)NC(=O)[C@@H](CC=C)CC(=O)NCCO	/	-1	1	-2	-6	100
CC(C)(C)NC(=O)C(Cc1ccccc1)NS(=O)(=O)c1ccc2c(c1)CCC(=O)N2 (stereo not drawn)	-14	2	17	98*	-4	101
Cc1ccc(NC(=O)[C@@H](CC(C)C)NC(=O)[C@@H]2Cc3ccccc3CN2)cc1	-6	-8	9	-9	-8	74
COc1ccc(CCC(=O)N2CCCC(Nc3ccccc3)C2)cc1OC (stereo not drawn)	7	-7	7	98*	-2	96
CCCN1CCC(=O)N([C@H](COc2ccccc2)CC(C)C)CC1	4	-4	28*	-1	4	98
COc1ccc(N2CCN(C(=O)[C@H](Cc3c[nH]c4ccccc34)NC(C)=O)CC2)cc1	-4	1	0	98*	-3	105
COc1ccc(C(=S)N2CCOCC2)cc1OC(=O)c1cc([N+](=O)[O-])c(C)c([N+](=O)[O-])c1	9	7	28*	0	4	84
COc1cc(C(=O)N/N=C/c2ccccn2)cc(OC)c1OC	2	-3	8	-5	-2	97
O=C(CSc1nc2nc(-c3cccs3)cc(C(F)(F)F)c2c(=O)[nH]1)NCc1ccco1	28*	10	-47	18	-2	108
Cc1cc(NN)nc(Cc2ccccc2)n1	9	-1	-2	81*	-4	91
Cc1oc(-c2cccc(Cl)c2)nc1CS(=O)(=O)CC(=O)NCCN1CCOCC1	-5	-2	9	95*	-5	85
CSCCC(NC(=O)COc1ccccc1)C(=O)NC1CCC(C)CC1 (stereo not drawn)	/	3	4	/	-2	95
COc1cc(NCCCC(C)N)c2ncccc2c1 (stereo not drawn)	22	/	44*	/	/	/
CC[n+]1c(/C=C/N(C)c2ccccc2)oc2ccc(F)cc21	31*	-2	-162	3	-4	96
CC(C)Cn1c(SCc2nc3ccccc3c(=O)[nH]2)nc2ccccc2c1=O	3	1	2	-11	-2	91
O=C(Nc1ccc2c(c1)OCO2)O[C@@H]1C[C@H]2CCC(=O)N3CC[C@@H](C1)[C@@H]23	5	-1	21*	2	-13	86
CCn1nc(NS(=O)(=O)c2ccccc2)c2cc3ccc(C)cc3nc21	6	0	2	4	8	91

Bioassay records from PubChem BioAssay.
